# Experimental data as given in the supplement of paper PMC8728848.
# Many of the other results were omitted from the sample, so the strongest signals are more common in it than they were.
# B1: rCnSL-proA (Clitocybe nebularis) (protein)
# chain: AAFFSLVVLLALLPFGIHASALPSTELTPRVNPNLPGPNDVFVGFRGTNNIVGAIYEKDGIKDTPLNNGADAEMGPGSYITDGLFTARIFASGSAGNNPGTTATVCKIYASGVQWRGAPKGYIPVAYFGNGPTAEQRRQTYLRTLGLPGTAIRFGNLNTNPGQGPTAPRQMVVPPGPLRSLLKASCFPAADTRLPQTLHYFEKRVDWNIITAADSQTWGH
# How the values were obtained:
# Experiment in all cases: glycan array binding signal (z-score within array); higher = stronger binding
# Conditions in all cases: glycan notation: IUPAC condensed, linker removed
# [1] = molecular target: Gal(b1-4)GlcNAc(b1-3)Gal(b1-4)GlcNAc(b1-3)GalNAc
# Procedure, shortened: (§1)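 Glycan array data came from 3228 arrays in the Consortium for Functional Glycomics database, and only arrays with an available protein sequence were kept. Glycan names were put into IUPAC-condensed notation, and columns mapping to the same glycan were averaged. The binding signal is a within-array Z-score, averaged across arrays of one protein sequence run at different concentrations or buffers and across linkers. A negative Z-score can be read as non-binding.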
# [2] = molecular target: Gal(b1-4)GlcNAc(b1-3)[Fuc(a1-3)GlcNAc(b1-6)]Gal(b1-4)Glc
# Procedure, shortened: as §1
# [3] = molecular target: Gal(b1-4)GlcNAc6P
# Procedure, shortened: as §1
# [4] = molecular target: Gal6S(b1-4)Glc
# Procedure, shortened: as §1
# [5] = molecular target: GalNAc(a1-3)GalNAc(b1-3)Gal(a1-4)Gal(b1-4)Glc
# Procedure, shortened: as §1
# [6] = molecular target: GalNAc(b1-3)Gal(a1-6)Gal(b1-4)Glc
# Procedure, shortened: as §1
# [7] = molecular target: GalNAc(b1-4)GlcNAc(b1-2)Man(a1-3)[GalNAc(b1-4)GlcNAc(b1-2)Man(a1-6)]Man(b1-4)GlcNAc(b1-4)GlcNAc
# Procedure, shortened: as §1
# [8] = molecular target: GlcNAc(b1-3)Gal(b1-4)GlcNAc(b1-2)Man(a1-3)[GlcNAc(b1-3)Gal(b1-4)GlcNAc(b1-2)Man(a1-6)]Man(b1-4)GlcNAc(b1-4)GlcNAc
# Procedure, shortened: as §1
# [9] = molecular target: GlcNAc(b1-3)Gal(b1-4)GlcNAc(b1-3)Gal(b1-4)GlcNAc(b1-3)Gal(b1-4)GlcNAc(b1-2)Man(a1-3)[GlcNAc(b1-3)Gal(b1-4)GlcNAc(b1-3)Gal(b1-4)GlcNAc(b1-3)Gal(b1-4)GlcNAc(b1-2)Man(a1-6)]Man(b1-4)GlcNAc(b1-4)GlcNAc
# Procedure, shortened: as §1
# [10] = molecular target: GlcNAc(b1-3)Gal(b1-4)GlcNAc(b1-3)Gal(b1-4)GlcNAc(b1-3)Gal(b1-4)GlcNAc(b1-2)Man(a1-3)[GlcNAc(b1-3)Gal(b1-4)GlcNAc(b1-3)Gal(b1-4)GlcNAc(b1-3)Gal(b1-4)GlcNAc(b1-2)Man(a1-6)]Man(b1-4)GlcNAc(b1-4)[Fuc(a1-6)]GlcNAc
# Procedure, shortened: as §1
# [11] = molecular target: GlcNAc(b1-3)[GlcNAc(b1-6)]Gal(b1-4)GlcNAc
# Procedure, shortened: as §1
# [12] = molecular target: GlcNAc(b1-4)GlcNAc(b1-4)GlcNAc
# Procedure, shortened: as §1
# [13] = molecular target: GlcNAc(b1-4)[GlcNAc(b1-6)]GalNAc
# Procedure, shortened: as §1
# [14] = molecular target: GlcNAc(b1-6)Gal(b1-4)GlcNAc
# Procedure, shortened: as §1
# [15] = molecular target: Man(a1-3)[Man(a1-6)]Man(a1-6)[Man(a1-3)]Man(b1-4)GlcNAc(b1-4)GlcNAc
# Procedure, shortened: as §1
# [16] = molecular target: Neu5Ac(a2-3)Gal(b1-3)GalNAc
# Procedure, shortened: as §1
# [17] = molecular target: Neu5Ac(a2-3)Gal(b1-3)GlcNAc(b1-2)Man(a1-3)[Neu5Ac(a2-3)Gal(b1-3)GlcNAc(b1-2)Man(a1-6)]Man(b1-4)GlcNAc(b1-4)GlcNAc
# Procedure, shortened: as §1
# [18] = molecular target: Neu5Ac(a2-3)Gal(b1-3)GlcNAc(b1-6)GalNAc
# Procedure, shortened: as §1
# [19] = molecular target: Neu5Ac(a2-3)Gal(b1-3)[Fuc(a1-4)]GlcNAc(b1-3)Gal(b1-4)[Fuc(a1-3)]GlcNAc
# Procedure, shortened: as §1
# [20] = molecular target: Neu5Ac(a2-3)Gal(b1-4)GlcNAc(b1-3)Gal(b1-4)GlcNAc(b1-3)Gal(b1-4)GlcNAc(b1-2)Man(a1-3)[Neu5Ac(a2-3)Gal(b1-4)GlcNAc(b1-3)Gal(b1-4)GlcNAc(b1-3)Gal(b1-4)GlcNAc(b1-2)Man(a1-6)]GalNAc
# Procedure, shortened: as §1
# [21] = molecular target: Neu5Ac(a2-3)Gal(b1-4)GlcNAc(b1-6)[Neu5Ac(a2-3)Gal(b1-3)]GalNAc
# Procedure, shortened: as §1
# [22] = molecular target: Neu5Ac(a2-3)Gal6S(b1-4)[Fuc(a1-3)]GlcNAc
# Procedure, shortened: as §1
# [23] = molecular target: Neu5Ac(a2-6)Gal(b1-4)Glc
# Procedure, shortened: as §1
# [24] = molecular target: Neu5Ac(a2-6)Gal(b1-4)GlcNAc(b1-2)Man(a1-3)[Man(a1-6)]Man(b1-4)GlcNAc(b1-4)GlcNAc
# Procedure, shortened: as §1
# [25] = molecular target: Neu5Ac(a2-6)Gal(b1-4)GlcNAc(b1-3)Gal(b1-4)GlcNAc
# Procedure, shortened: as §1
# [26] = molecular target: Neu5Ac(a2-6)Gal(b1-4)GlcNAc(b1-6)[Gal(b1-3)]GalNAc
# Procedure, shortened: as §1
# [27] = molecular target: Neu5Ac(a2-8)Neu5Ac(a2-8)Neu5Ac(a2-3)Gal(b1-4)Glc
# Procedure, shortened: as §1
# [28] = molecular target: Neu5Gc(a2-6)Gal(b1-4)GlcNAc
# Procedure, shortened: as §1
binder,measurement,setting,value
B1,glycan array binding signal (z-score),[1],1.57
same,glycan array binding signal (z-score),[2],0.661
same,glycan array binding signal (z-score),[3],-1.27
same,glycan array binding signal (z-score),[4],-0.662
same,glycan array binding signal (z-score),[5],-0.574
same,glycan array binding signal (z-score),[6],0.329
same,glycan array binding signal (z-score),[7],3.42
same,glycan array binding signal (z-score),[8],0.077
same,glycan array binding signal (z-score),[9],-0.215
same,glycan array binding signal (z-score),[10],0.698
same,glycan array binding signal (z-score),[11],-0.723
same,glycan array binding signal (z-score),[12],-0.208
same,glycan array binding signal (z-score),[13],-0.002
same,glycan array binding signal (z-score),[14],-0.312
same,glycan array binding signal (z-score),[15],0.14
same,glycan array binding signal (z-score),[16],-0.476
same,glycan array binding signal (z-score),[17],5.37
same,glycan array binding signal (z-score),[18],0.201
same,glycan array binding signal (z-score),[19],-0.238
same,glycan array binding signal (z-score),[20],4.1
same,glycan array binding signal (z-score),[21],-0.211
same,glycan array binding signal (z-score),[22],-0.672
same,glycan array binding signal (z-score),[23],-0.233
same,glycan array binding signal (z-score),[24],-0.337
same,glycan array binding signal (z-score),[25],-0.269
same,glycan array binding signal (z-score),[26],-0.387
same,glycan array binding signal (z-score),[27],-0.436
same,glycan array binding signal (z-score),[28],-0.088
